# Experimental data: the supplement of paper PMC8728848
# This excerpt belongs to a sample that is enriched for the strongest signals.
# B1: TAL6-6LysM (Trichoderma atroviride) (protein)
# chain: AASKLGVPQPAQRDQVNCQLYAVQPNDNCIDISSKNNITYAQLLSWNPSLSSTCSNLASLNSSSICVSNPKGTFSISSNTVGATDIATTTAPVPSPTLDQTTSRCAKYYQVSDGDDCSHLTAQFAITLKDFIFLNSEVWQNCTNLELGYYYCVEPVGYISTYPGYLPTATTKPFNQTSATSLPYDGDPWARFSSNSSVIPIANGTRVDCYSYVYVKNLTENLFADCWNMASMYEITREELVLWNPSLGNDGSSGSNLSGAEASQVASSIAIPTTAPSSITTNLYTYPCTVAANISYCVALVSSTGALPTNTAPPGPHASGEISNCTAWFAPEAYDTCKSILDIFEMSFANFYKMNPSVGPDCSGLAVGTNYCVSTYPNGEDPNDDWDGDDSIPSISPTGIITPTPTQSGMVSNCNKFYDVHSNDGCSAIASSQHVDLSSLYKWNPAIKTDCSGLQASVYVCIGILTTSMSTTSKLPTTTSKPSTTSKPPTGITTPTPTQSGMVKNCNKFYDVHSGDGCSAIASSQKVNLSSFYLWNPAVKTDCSGLQASVFVCIGTLTTSMSTTTSKLPTTTSKPSTTSKPPTGIITPTPTQNGMVKNCNKFYDVHSGDGCSAIASSQKVNLSSFYLWNPAVKTDCSGLQASVFVCVGTATTTTAAGITTPTPTQSGMVSGCNKFYDVHAGDGCSAIASSQKIALSSLYKWNPAVKTDCSGLQASVYICIGVGNAAAARVTGAAASFLEQKLISEEDLNSAVDHHHHHH
# Columns and labels:
# Test in all cases: glycan array binding signal (z-score within array); higher = stronger binding
# Settings in all cases: glycan notation: IUPAC condensed, linker removed
# [1] = target: Fuc(a1-2)Gal(b1-3)GlcNAc(b1-3)Gal(b1-4)Glc
# How it was run: (§1)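 From the Consortium for Functional Glycomics database, 3228 arrays were curated, keeping only those whose protein sequence was available. Binding is given as a within-array Z-score averaged across arrays sharing a protein sequence and across linkers. Negative Z-scores can be read as non-binding.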
# [2] = target: Fuc(a1-2)Gal(b1-3)GlcNAc6S
# How it was run: as §1
# [3] = target: Fuc(a1-2)Gal(b1-3)[Fuc(a1-4)]GlcNAc(b1-2)Man(a1-3)[Fuc(a1-2)Gal(b1-3)[Fuc(a1-4)]GlcNAc(b1-2)Man(a1-6)]Man(b1-4)GlcNAc(b1-4)[Fuc(a1-6)]GlcNAc(b1-4)[Fuc(a1-6)]GlcNAc
# How it was run: as §1
# [4] = target: Fuc(a1-2)Gal(b1-4)GlcNAc(b1-2)Man
# How it was run: as §1
# [5] = target: Fuc(a1-2)Gal(b1-4)GlcNAc(b1-3)[Fuc(a1-2)Gal(b1-4)GlcNAc(b1-6)]GalNAc
# How it was run: as §1
# [6] = target: Fuc(a1-2)Gal(b1-4)GlcNAc(b1-6)GalNAc
# How it was run: as §1
# [7] = target: Fuc(a1-2)Gal(b1-4)[Fuc(a1-3)]GlcNAc(b1-3)Gal(b1-4)[Fuc(a1-3)]GlcNAc(b1-3)Gal(b1-4)[Fuc(a1-3)]GlcNAc
# How it was run: as §1
# [8] = target: Fuc(a1-2)Gal6S(b1-4)Glc
# How it was run: as §1
# [9] = target: Fuc(a1-2)[Gal(a1-3)]Gal(b1-4)GlcNAc(b1-3)[Fuc(a1-2)[Gal(a1-3)]Gal(b1-4)GlcNAc(b1-6)]GalNAc
# How it was run: as §1
# [10] = target: Fuc(a1-2)[Gal(a1-3)]Gal(b1-4)[Fuc(a1-3)]GlcNAc(b1-3)GalNAc
# How it was run: as §1
# [11] = target: Fuc(a1-2)[GalNAc(a1-3)]Gal
# How it was run: as §1
# [12] = target: Fuc(a1-2)[GalNAc(a1-3)]Gal(b1-3)GlcNAc(b1-3)GalNAc
# How it was run: as §1
# [13] = target: Fuc(a1-2)[GalNAc(a1-3)]Gal(b1-4)[Fuc(a1-3)]GlcNAc(b1-3)GalNAc
# How it was run: as §1
# [14] = target: Fuc(a1-3)[GalNAc(b1-4)]GlcNAc
# How it was run: as §1
# [15] = target: Gal(a1-3)Gal(b1-4)GlcNAc(b1-2)Man
# How it was run: as §1
# [16] = target: Gal(a1-3)Gal(b1-4)GlcNAc(b1-2)Man(a1-3)[Gal(a1-3)Gal(b1-4)GlcNAc(b1-2)Man(a1-6)]Man(b1-4)GlcNAc(b1-4)GlcNAc
# How it was run: as §1
# [17] = target: Gal(a1-4)Gal(b1-4)Glc
# How it was run: as §1
# [18] = target: Gal(b1-3)Gal
# How it was run: as §1
# [19] = target: Gal(b1-3)GalNAc(b1-4)Gal(b1-4)Glc
# How it was run: as §1
# [20] = target: Gal(b1-3)GlcNAc(b1-2)Man
# How it was run: as §1
# [21] = target: Gal(b1-3)GlcNAc(b1-3)GalNAc
# How it was run: as §1
# [22] = target: Gal(b1-3)[Fuc(a1-4)]GlcNAc(b1-6)GalNAc
# How it was run: as §1
# [23] = target: Gal(b1-4)Gal
# How it was run: as §1
# [24] = target: Gal(b1-4)GlcNAc(b1-2)Man(a1-6)[Man(a1-3)]Man(b1-4)GlcNAc(b1-4)GlcNAc
# How it was run: as §1
# [25] = target: Gal(b1-4)GlcNAc(b1-3)Gal(b1-3)GalNAc
# How it was run: as §1
# [26] = target: Gal3S(b1-4)[Fuc(a1-3)]Glc6S
# How it was run: as §1
# [27] = target: Gal3S6S(b1-4)GlcNAc
# How it was run: as §1
# [28] = target: Gal3S6S(b1-4)GlcNAc6S
# How it was run: as §1
# [29] = target: Gal6S(b1-4)GlcNAc6S
# How it was run: as §1
# [30] = target: GalNAc(a1-3)Gal
# How it was run: as §1
binder,measurement,setting,value
B1,glycan array binding signal (z-score),[1],-0.234
same,glycan array binding signal (z-score),[2],0.906
same,glycan array binding signal (z-score),[3],0.449
same,glycan array binding signal (z-score),[4],-0.377
same,glycan array binding signal (z-score),[5],-0.205
same,glycan array binding signal (z-score),[6],3.12
same,glycan array binding signal (z-score),[7],2.68
same,glycan array binding signal (z-score),[8],-0.385
same,glycan array binding signal (z-score),[9],-0.724
same,glycan array binding signal (z-score),[10],0.955
same,glycan array binding signal (z-score),[11],-0.757
same,glycan array binding signal (z-score),[12],0.204
same,glycan array binding signal (z-score),[13],-0.108
same,glycan array binding signal (z-score),[14],2.99
same,glycan array binding signal (z-score),[15],0.538
same,glycan array binding signal (z-score),[16],0.08
same,glycan array binding signal (z-score),[17],2.69
same,glycan array binding signal (z-score),[18],-0.192
same,glycan array binding signal (z-score),[19],-0.503
same,glycan array binding signal (z-score),[20],3.66
same,glycan array binding signal (z-score),[21],-0.729
same,glycan array binding signal (z-score),[22],1.02
same,glycan array binding signal (z-score),[23],-0.397
same,glycan array binding signal (z-score),[24],0.445
same,glycan array binding signal (z-score),[25],-0.573
same,glycan array binding signal (z-score),[26],2.96
same,glycan array binding signal (z-score),[27],2.51
same,glycan array binding signal (z-score),[28],3
same,glycan array binding signal (z-score),[29],-0.018
same,glycan array binding signal (z-score),[30],2.44
